# Assay results reported in PubChem BioAssay (NCATS).
# Results filed as inconclusive are left out. Where a call stands in place of a potency, no number is given. Values without a mark were called inactive. Active and inactive are the calls of the source. The call rests on the fitted dose curve; in most records, active means well fitted cell-killing curve with a large enough effect; inconclusive means small, poorly fitted or top-dose-only effect, or effect the other way; inactive means no such curve, though single readings can be large or run the other way.
# Legend:
# [1] = Quantitative High-Throughput drug screen in 47 multiple myeloma cell lines against the NCATS MIPE library collection: MM1R_ATCC cell viability assay (AID 1918981); further: nearly all actives have a fitted effect of over 35% in size; further: potency means the concentration at half of the fitted maximal effect
# Procedure, shortened: (§1)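 Myeloma cells (500/well) treated with MIPE 4.0 compounds for 48 h at 37 °C, 5% CO2. Viability read as ATP via CellTiter-Glo luminescence after 5 min at RT; DMSO-only wells = 100%, media-only = 0% viability.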
# [2] = Quantitative High-Throughput drug screen in 47 multiple myeloma cell lines against the NCATS MIPE library collection: LP1_DSMZ cell viability assay (AID 1918982); further: nearly all actives have a fitted effect of over 35% in size; further: potency means the concentration at half of the fitted maximal effect
# Procedure, shortened: as §1
# [3] = Quantitative High-Throughput drug screen in 47 multiple myeloma cell lines against the NCATS MIPE library collection: KMS28PE_JCRB cell viability assay (AID 1918983); further: nearly all actives have a fitted effect of over 35% in size; further: potency means the concentration at half of the fitted maximal effect
# Procedure, shortened: as §1
# [4] = Quantitative High-Throughput drug screen in 47 multiple myeloma cell lines against the NCATS MIPE library collection: OCIMY5_PLB cell viability assay (AID 1918988); further: nearly all actives have a fitted effect of over 65% in size; further: potency means the concentration at half of the fitted maximal effect
# Procedure, shortened: as §1
# [5] = Quantitative High-Throughput drug screen in 47 multiple myeloma cell lines against the NCATS MIPE library collection: SKMM1_PLB cell viability assay (AID 1919863); settings: SKMM1 myeloma viability, CellTiter-Glo ATP, 48 h; viability: active compounds read low; further: nearly all actives have a fitted effect of over 35% in size; further: potency means the concentration at half of the fitted maximal effect; on viability: series mostly up to about 46 µM
# Procedure, shortened: as §1
# [6] = Quantitative High-Throughput drug screen in 47 multiple myeloma cell lines against the NCATS MIPE library collection: U266_ATCC cell viability assay (AID 1919864); further: nearly all actives have a fitted effect of over 35% in size; further: potency means the concentration at half of the fitted maximal effect
# Procedure, shortened: as §1
# [7] = Quantitative High-Throughput drug screen in 47 multiple myeloma cell lines against the NCATS MIPE library collection: XG6_PLB cell viability assay (AID 1919865); further: nearly all actives have a fitted effect of over 40% in size; further: potency means the concentration at half of the fitted maximal effect
# Procedure, shortened: as §1
# [8] = Quantitative High-Throughput drug screen in 47 multiple myeloma cell lines against the NCATS MIPE library collection: XG1_PLB cell viability assay (AID 1919866); further: nearly all actives have a fitted effect of over 35% in size; further: potency means the concentration at half of the fitted maximal effect
# Procedure, shortened: as §1
# [9] = Quantitative High-Throughput drug screen in 47 multiple myeloma cell lines against the NCATS MIPE library collection: UTMC2_PLB cell viability assay (AID 1919868); further: nearly all actives have a fitted effect of over 55% in size; further: potency means the concentration at half of the fitted maximal effect
# Procedure, shortened: as §1
# [10] = Quantitative High-Throughput drug screen in 47 multiple myeloma cell lines against the NCATS MIPE library collection: PE2_PLB cell viability assay (AID 1919869); further: nearly all actives have a fitted effect of over 35% in size; further: potency means the concentration at half of the fitted maximal effect
# Procedure, shortened: as §1
# [11] = Quantitative High-Throughput drug screen in 47 multiple myeloma cell lines against the NCATS MIPE library collection: PCM6_Riken cell viability assay (AID 1919870); further: nearly all actives have a fitted effect of over 30% in size; further: potency means the concentration at half of the fitted maximal effect
# Procedure, shortened: as §1
# [12] = Quantitative High-Throughput drug screen in 47 multiple myeloma cell lines against the NCATS MIPE library collection: RPMI8226_ATCC cell viability assay (AID 1919871); further: nearly all actives have a fitted effect of over 30% in size; further: potency means the concentration at half of the fitted maximal effect
# Procedure, shortened: as §1
# [13] = Quantitative High-Throughput drug screen in 47 multiple myeloma cell lines against the NCATS MIPE library collection: OPM2_DSMZ cell viability assay (AID 1919872); further: nearly all actives have a fitted effect of over 30% in size; further: potency means the concentration at half of the fitted maximal effect
# Procedure, shortened: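 Luminescent ATP measurement with CellTiter-Glo gives viability, scaled between DMSO-only wells (100%) and media-only wells (0%). Cells, 500 per well, faced library compounds for 48 hours at 37C.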
# [14] = Quantitative High-Throughput drug screen in 47 multiple myeloma cell lines against the NCATS MIPE library collection: KMS11_JCRBsus cell viability assay (AID 1919873); further: nearly all actives have a fitted effect of over 50% in size; further: potency means the concentration at half of the fitted maximal effect
# Procedure, shortened: as §1
# [15] = Quantitative High-Throughput drug screen in 47 multiple myeloma cell lines against the NCATS MIPE library collection: OCIMY7_PLB cell viability assay (AID 1918987); further: nearly all actives have a fitted effect of over 65% in size; further: potency means the concentration at half of the fitted maximal effect
# Procedure, shortened: as §1
# [16] = Quantitative High-Throughput drug screen in 47 multiple myeloma cell lines against the NCATS MIPE library collection: OPM1_PLB cell viability assay (AID 1918989); further: nearly all actives have a fitted effect of over 40% in size; further: potency means the concentration at half of the fitted maximal effect
# Procedure, shortened: as §1
# [17] = Quantitative High-Throughput drug screen in 47 multiple myeloma cell lines against the NCATS MIPE library collection: VP6_DJ cell viability assay (AID 1919867); further: nearly all actives have a fitted effect of over 40% in size; further: potency means the concentration at half of the fitted maximal effect
# Procedure, shortened: as §1
# [18] = Quantitative High-Throughput drug screen in 47 multiple myeloma cell lines against the NCATS MIPE library collection: KMS28BM_JCRB cell viability assay (AID 1919874); further: nearly all actives have a fitted effect of over 35% in size; further: potency means the concentration at half of the fitted maximal effect
# Procedure, shortened: as §1
# [19] = Quantitative High-Throughput drug screen in 47 multiple myeloma cell lines against the NCATS MIPE library collection: L363_DSMZ cell viability assay (AID 1918984); further: nearly all actives have a fitted effect of over 40% in size
# Procedure, shortened: as §1
# [20] = Quantitative High-Throughput drug screen in 47 multiple myeloma cell lines against the NCATS MIPE library collection: KMS34_JCRB cell viability assay (AID 1918985); further: nearly all actives have a fitted effect of over 40% in size; further: potency means the concentration at half of the fitted maximal effect
# Procedure, shortened: as §1
smiles,measurement,setting,value
CCOc1cc(N)c(Cl)cc1C(=O)NCC1CN(Cc2ccc(F)cc2)CCO1 (centres undefined),Potency,[1],inactive
same,Potency,[2],inactive
same,Potency,[3],inactive
same,Potency,[4],inactive
same,viability,[5],114%
same,Potency,[6],inactive
same,Potency,[7],inactive
same,Potency,[8],inactive
same,Potency,[9],inactive
same,Potency,[10],inactive
same,Potency,[11],inactive
same,Potency,[12],inactive
same,Potency,[13],inactive
same,Potency,[14],inactive
CNCC[C@H](Oc1cccc2ccccc12)c1cccs1,Potency,[1],14.8 µM (active)
same,Potency,[2],18.7 µM (active)
same,Potency,[3],18.7 µM (active)
same,Potency,[15],0.59 µM (active)
same,Potency,[4],2.35 µM (active)
same,Potency,[16],8.33 µM (active)
same,Potency,[6],2.35 µM (active)
same,Potency,[7],0.59 µM (active)
same,Potency,[8],0.833 µM (active)
same,Potency,[17],3.72 µM (active)
same,Potency,[9],2.64 µM (active)
same,Potency,[10],4.18 µM (active)
same,Potency,[12],23.5 µM (active)
same,Potency,[18],26.4 µM (active)
O=C(O)c1cccnc1,Potency,[1],inactive
same,Potency,[2],inactive
same,Potency,[3],inactive
same,Potency,[19],inactive
same,Potency,[16],inactive
same,viability,[5],107%
same,Potency,[6],inactive
same,Potency,[17],16.6 µM (active)
same,Potency,[10],inactive
same,Potency,[12],inactive
same,Potency,[13],inactive
CC(C)(Sc1cc(C(C)(C)C)c(O)c(C(C)(C)C)c1)Sc1cc(C(C)(C)C)c(O)c(C(C)(C)C)c1,Potency,[1],inactive
same,Potency,[2],inactive
same,Potency,[3],inactive
same,Potency,[4],inactive
same,viability,[5],149%
same,Potency,[6],3.32 µM (active)
same,Potency,[17],18.7 µM (active)
same,Potency,[9],5.9 µM (active)
same,Potency,[10],6.62 µM (active)
same,Potency,[18],inactive
COC(=O)Nc1nc2ccc(C(=O)c3ccccc3)cc2[nH]1,Potency,[1],1.66 µM (active)
same,Potency,[2],1.87 µM (active)
same,Potency,[3],1.87 µM (active)
same,Potency,[20],0.935 µM (active)
same,Potency,[15],0.418 µM (active)
same,Potency,[4],0.418 µM (active)
same,Potency,[16],1.66 µM (active)
same,Potency,[5],0.332 µM (active)
same,Potency,[6],14.8 µM (active)
same,Potency,[7],0.418 µM (active)
same,Potency,[8],0.332 µM (active)
same,Potency,[17],2.35 µM (active)
same,Potency,[9],2.35 µM (active)
same,Potency,[10],2.96 µM (active)
same,Potency,[11],5.9 µM (active)
same,Potency,[13],1.48 µM (active)
CNC1CCCN(c2c(F)cc3c(=O)c(C(=O)O)cn(C4CC4)c3c2OC)C1 (centres undefined),Potency,[1],inactive
same,Potency,[2],inactive
same,Potency,[3],inactive
same,Potency,[15],1.32 µM (active)
same,Potency,[16],5.9 µM (active)
same,viability,[5],118%
same,Potency,[7],inactive
same,Potency,[8],inactive
same,Potency,[10],inactive
same,Potency,[11],inactive
same,Potency,[12],inactive
same,Potency,[14],9.35 µM (active)
NNC(=O)c1ccncc1,Potency,[1],inactive
same,Potency,[2],inactive
same,Potency,[3],inactive
same,Potency,[19],inactive
same,Potency,[16],inactive
same,Potency,[8],inactive
same,Potency,[17],inactive
same,Potency,[10],inactive
same,Potency,[11],inactive
same,Potency,[12],inactive
same,Potency,[13],inactive
same,Potency,[14],inactive
same,Potency,[18],inactive
CC(N)C12CC3CC(CC(C3)C1)C2 (centres undefined),Potency,[1],inactive
same,Potency,[2],inactive
same,Potency,[3],inactive
same,viability,[5],118%
same,Potency,[7],inactive
same,Potency,[8],inactive
same,Potency,[17],inactive
same,Potency,[10],inactive
same,Potency,[11],inactive
same,Potency,[12],inactive
same,Potency,[13],inactive
same,Potency,[14],inactive
same,Potency,[18],inactive
CCC(=O)O[C@]1(C(=O)SCF)[C@H](C)C[C@H]2[C@@H]3C[C@H](F)C4=CC(=O)C=C[C@]4(C)[C@@]3(F)[C@@H](O)C[C@@]21C,Potency,[1],inactive
same,Potency,[2],inactive
same,Potency,[3],inactive
same,Potency,[15],5.26 µM (active)
same,Potency,[4],23.5 µM (active)
same,Potency,[16],inactive
same,Potency,[7],4.18 µM (active)
same,Potency,[8],14.8 µM (active)
same,Potency,[17],33.2 µM (active)
same,Potency,[10],inactive
same,Potency,[12],0.0019 µM (active)
same,Potency,[18],inactive
C[C@]12C=CC(=O)C=C1CC[C@@H]1[C@@H]2C(=O)C[C@@]2(C)[C@H]1CC[C@]2(O)C(=O)CO,Potency,[1],inactive
same,Potency,[2],inactive
same,Potency,[3],inactive
same,Potency,[20],inactive
same,Potency,[4],inactive
same,viability,[5],141%
same,Potency,[6],inactive
same,Potency,[7],inactive
same,Potency,[17],inactive
same,Potency,[11],inactive
same,Potency,[12],inactive
same,Potency,[18],inactive
CC[C@H](C)C(=O)O[C@H]1C[C@@H](C)C=C2C=C[C@H](C)[C@H](CC[C@@H]3C[C@@H](O)CC(=O)O3)[C@H]21,Potency,[1],16.6 µM (active)
same,Potency,[2],20.9 µM (active)
same,Potency,[19],inactive
same,Potency,[15],4.69 µM (active)
same,Potency,[4],16.6 µM (active)
same,Potency,[16],11.8 µM (active)
same,Potency,[11],inactive
same,Potency,[14],20.9 µM (active)
same,Potency,[18],23.5 µM (active)
CN(C)c1ccc(C(=C2C=CC(=[N+](C)C)C=C2)c2ccc(N(C)C)cc2)cc1,Potency,[1],0.132 µM (active)
same,Potency,[2],0.418 µM (active)
same,Potency,[3],0.105 µM (active)
same,Potency,[20],0.105 µM (active)
same,Potency,[15],0.0187 µM (active)
same,Potency,[4],0.0743 µM (active)
same,Potency,[16],0.0118 µM (active)
same,Potency,[5],0.0662 µM (active)
same,Potency,[6],1.05 µM (active)
same,Potency,[7],0.0833 µM (active)
same,Potency,[8],0.0235 µM (active)
same,Potency,[17],0.0296 µM (active)
same,Potency,[9],0.001 µM (active)
same,Potency,[10],0.0166 µM (active)
same,Potency,[11],0.0372 µM (active)
same,Potency,[12],0.0935 µM (active)
same,Potency,[13],0.166 µM (active)
same,Potency,[14],0.0264 µM (active)
same,Potency,[18],0.0743 µM (active)
CCCc1cc(C(N)=S)ccn1,Potency,[1],inactive
same,Potency,[2],inactive
same,Potency,[3],inactive
same,Potency,[20],inactive
same,Potency,[15],inactive
same,Potency,[4],inactive
same,Potency,[16],inactive
same,Potency,[8],inactive
same,Potency,[17],inactive
same,Potency,[10],inactive
same,Potency,[11],inactive
same,Potency,[12],inactive
same,Potency,[13],inactive
same,Potency,[14],inactive
same,Potency,[18],inactive
NC(=O)c1cccc(N)c1,Potency,[1],inactive
same,Potency,[2],inactive
same,Potency,[3],inactive
same,Potency,[15],4.69 µM (active)
same,Potency,[4],inactive
same,Potency,[16],inactive
same,viability,[5],132%
same,Potency,[6],inactive
same,Potency,[17],8.33 µM (active)
same,Potency,[10],inactive
same,Potency,[11],inactive
same,Potency,[12],inactive
same,Potency,[13],inactive
same,Potency,[14],inactive
